Assay results: PubChem BioAssay (Tox21)
A number with no mark means an inactive call. Inconclusive results are not listed. Where a call stands in place of a potency, no number is given. Calls of active or inactive are those of the source. Unless noted, calls follow the shape of the dose curve; as a rule, active = well fitted curve in the direction sought with a large enough effect in the repeat runs; inconclusive = weak or mixed curves; inactive = no such curve, though single readings can be large; an effect the other way counts as inactive or inconclusive.

Assays:
[1] = molecular target: Thyrotropin receptor (Homo sapiens) (UniProt P16473); test: qHTS assay to identify small molecule agonists of the thyroid stimulating hormone receptor (TSHR) signaling pathway (AID 1224843; calls by dose curve; also: nearly all actives have a fitted effect of over 45% in size)
Outline: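 HEK293 cells stably bearing the thyrotropin receptor were plated at 800 cells/well and challenged with compound (30 min, RT). Accumulated cAMP was quantified via cAMP-d2 competing for cryptate-tagged antibody.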

[2] = qHTS assay to identify small molecule agonists of the hypoxia (HIF-1) signaling pathway - cell viability counter screen (AID 1224844; calls by dose curve; also: nearly all actives have a fitted effect of over 50% in size)
Outline: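 Tox21 10K compounds were added to HRE-bla ME-180 cells (0.5% dialyzed FBS) and incubated 17 hrs at 37C; ATP-based CellTiter-Glo luminescence then reported cell viability in the same wells.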

[3] = qHTS assay to identify small molecule agonists of H2AX (AID 1224845; active = well fitted activation curve with a large enough effect in the signal ratio in the repeat runs, not every such curve was filed as active; the % refers to the signal ratio; also: potency is read from the fitted curve at half-maximal effect)
Outline: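 Phospho-H2AX Ser139 measured by HTRF (ex 320 nm; em 665 and 620 nm) after 24 hr antibody incubation. Compounds, 15 concentrations, 0.76% DMSO, were applied to CHO-K1 cells for 3hr at 37C before lysis.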

[4] = qHTS assay to identify small molecule agonists of the hypoxia (HIF-1) signaling pathway (AID 1224846; active = well fitted activation curve with a large enough effect in the signal ratio in the repeat runs, not every such curve was filed as active; the % refers to the signal ratio)
Outline: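 Steps: seed ME-180 HRE-bla cells (2,000/well, 0.5% dialyzed FBS); incubate 5 hrs at 37C; pin-transfer compounds or DMSO; incubate 17 hrs; add LiveBLAzer B/G substrate CCF4-AM; measure reporter activation by FRET.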

[5] = qHTS RealTime-Glo MT Cell Viability Assay in HepG2 cells - 24 hour (AID 1224867); also: nearly all actives have a fitted effect of over 50% in size
Outline: (§1)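 Compound treatment began 5 h after plating HepG2 cells (600/well) with NanoLuc luciferase and prosubstrate. Plates stayed at 37 C for 40 h; luminescence was captured at six time points, 0 h through 40 h.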

[6] = qHTS RealTime-Glo MT Cell Viability Assay in HEK293 cells - 32 hour (AID 1224868); also: top concentration of the series differs between compounds; nearly all actives have a fitted effect of over 50% in size
Outline: (§2)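 Quantitative high-throughput screen of the Tox21 10K library in HEK293: cells and RealTime-Glo reagents plated together, compound added at 5 h, luminescence monitored through 40 h at 37 C.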

[7] = A CellTox Green Cytotoxicity Assay to monitor cytotoxicity in HEK293 cells - 0 hour (AID 1224869); also: nearly all actives have a fitted effect of over 50% in size
Outline: (§3)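 Cytotoxicity was tracked continuously in HEK293 cells by a DNA-binding dye excluded from viable cells. Compounds were transferred in DMSO 5 h after seeding; fluorescence was recorded at intervals up to 40 h.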

[8] = qHTS RealTime-Glo MT Cell Viability Assay in HepG2 cells - 40 hour (AID 1224870); also: nearly all actives have a fitted effect of over 50% in size
Outline: (§4)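 Real-time viability: cells seeded at 600 per well together with NanoLuc and cell-permeant prosubstrate, compounds added after 5 h incubation. Luminescence tracked at 0, 8, 16, 24, 32 and 40 h of exposure.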

[9] = qHTS RealTime-Glo MT Cell Viability Assay in HEK293 cells - 16 hour (AID 1224872)
Outline: as §2

[10] = qHTS RealTime-Glo MT Cell Viability Assay in HepG2 cells - 8 hour (AID 1224873); also: nearly all actives have a fitted effect of over 55% in size
Outline: as §4

[11] = qHTS RealTime-Glo MT Cell Viability Assay in HEK293 cells - 40 hour (AID 1224874); settings: RealTime-Glo luminescence; max response: hits give low values; also: nearly all actives have a fitted effect of over 50% in size
Outline: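 Nonlytic bioluminescent viability monitoring. HEK293 at 600 cells/well with reagent; 5 h settle; compound transfer by pintool; plates held at 37 C and read at set time points.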

[12] = A CellTox Green Cytotoxicity Assay to monitor cytotoxicity in HEK293 cells - 24 hour (AID 1224875); also: nearly all actives have a fitted effect of over 45% in size
Outline: as §3

[13] = A CellTox Green Cytotoxicity Assay to monitor cytotoxicity in HepG2 cells - 16 hour (AID 1224876); also: nearly all actives have a fitted effect of over 45% in size
Outline: (§5)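 Real-time, homogeneous cytotoxicity readout: dead-cell DNA staining by CellTox Green in HepG2 monolayers, fluorescence measured at timed intervals up to 40 h of continuous compound exposure.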

[14] = qHTS RealTime-Glo MT Cell Viability Assay in HepG2 cells - 32 hour (AID 1224877); also: nearly all actives have a fitted effect of over 55% in size
Outline: as §1

[15] = A CellTox Green Cytotoxicity Assay to monitor cytotoxicity in HepG2 cells - 24 hour (AID 1224878); also: nearly all actives have a fitted effect of over 45% in size
Outline: as §5

[16] = A CellTox Green Cytotoxicity Assay to monitor cytotoxicity in HepG2 cells - 40 hour (AID 1224879); also: nearly all actives have a fitted effect of over 40% in size
Outline: as §5

[17] = qHTS assay to identify small molecule antagonists of the estrogen related receptor (ERR) signaling pathway from Tox21 library (AID 1224848); also: nearly all actives have a fitted effect of over 50% in size
Outline: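 Reading was by luminescence 30 min after ONE-Glo addition. Before that, ERR cells at 2,000 per well had rested 6 h at 37 C/5% CO2 and then received pin-tooled compounds in DMSO for 18 h at 37 C.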

[18] = qHTS assay to identify small molecule agonists of the estrogen related receptor (ERR) signaling pathway from Tox21 library (AID 1224849; calls by dose curve; also: nearly all actives have a fitted effect of over 15% in size); settings: ERR reporter cell line, ONE-Glo luciferase, 18 h; at 92.4 µM (top of the series) unless noted
Outline: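 Agonist signal is luciferase luminescence from an ERR reporter cell line treated 18 h at 37 C with DMSO-dissolved compounds, read 30 min after ONE-Glo addition at room temperature.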

[19] = qHTS assay to identify small molecule agonists of H2AX - cell viability counter screen (AID 1224847; calls by dose curve; also: top concentration of the series differs between compounds; nearly all actives have a fitted effect of over 30% in size)
Outline: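 Read-out: CellTiter-Glo luminescence, 30 min RT. Cells: wild-type CHO-K1, 1000/well, 10% FBS, plated overnight at 37C. Treatment: 15 concentrations, 3 hr, 37C, 0.76% DMSO.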

[20] = A CellTox Green Cytotoxicity Assay to monitor cytotoxicity in HEK293 cells - 40 hour (AID 1224871); also: nearly all actives have a fitted effect of over 45% in size
Outline: as §3

Sequence of Thyrotropin receptor (Homo sapiens) (P16473 whole entry, looked up): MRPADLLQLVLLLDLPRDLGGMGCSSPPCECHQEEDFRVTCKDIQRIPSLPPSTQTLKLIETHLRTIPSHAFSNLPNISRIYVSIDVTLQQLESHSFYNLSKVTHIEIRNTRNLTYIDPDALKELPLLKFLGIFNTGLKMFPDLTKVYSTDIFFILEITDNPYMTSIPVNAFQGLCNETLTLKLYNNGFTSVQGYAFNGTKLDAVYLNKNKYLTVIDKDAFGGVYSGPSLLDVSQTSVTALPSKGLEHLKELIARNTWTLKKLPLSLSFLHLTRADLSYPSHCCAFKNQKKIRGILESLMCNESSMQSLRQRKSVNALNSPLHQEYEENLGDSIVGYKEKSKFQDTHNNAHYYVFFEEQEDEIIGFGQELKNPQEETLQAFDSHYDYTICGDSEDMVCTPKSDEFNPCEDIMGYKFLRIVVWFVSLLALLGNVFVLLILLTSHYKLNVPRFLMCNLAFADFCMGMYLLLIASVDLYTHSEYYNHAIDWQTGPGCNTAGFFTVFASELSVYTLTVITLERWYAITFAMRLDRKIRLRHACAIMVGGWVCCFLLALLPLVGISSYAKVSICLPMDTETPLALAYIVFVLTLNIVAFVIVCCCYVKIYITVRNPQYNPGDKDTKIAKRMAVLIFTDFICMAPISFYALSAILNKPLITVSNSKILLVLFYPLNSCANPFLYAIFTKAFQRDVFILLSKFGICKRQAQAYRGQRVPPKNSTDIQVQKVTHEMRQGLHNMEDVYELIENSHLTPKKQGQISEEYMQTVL

| Structure (SMILES) | Potency [1] | Potency [2] | Potency [3] | outcome [4] | Potency [5] | Potency [6] | Potency [7] | Potency [8] | Potency [9] | Potency [10] | max response [11] [%] | Potency [12] | Potency [13] | Potency [14] | Potency [15] | Potency [16] | Potency [17] | activity change, positive = activation [18] | Potency [19] | Potency [20] |
| --- | --- | --- | --- | --- | --- | --- | --- | --- | --- | --- | --- | --- | --- | --- | --- | --- | --- | --- | --- | --- |
| CCCCCC=CCC=CCCCCCCCC(=O)OCC | inactive | inactive | 55.2 µM (active) | inactive | inactive | inactive | inactive | inactive | inactive | inactive | -1.44 | inactive | inactive | inactive | inactive | inactive |  |  |  |  |
| O=C1NCCN1 | inactive | inactive | inactive | inactive | inactive | inactive | inactive | inactive | inactive | inactive | 4.04 |  | inactive | inactive | inactive | inactive | inactive | 2.98% |  |  |
| CCOC(=O)OCC | inactive | inactive | inactive |  | inactive | inactive | inactive | inactive | inactive |  | 7.38 | inactive | inactive | inactive | inactive | inactive |  |  | inactive | inactive |
| C[Si]1(C)O[Si](C)(C)O[Si](C)(C)O1 | inactive | inactive | inactive | inactive | inactive |  |  | inactive | inactive | inactive |  | inactive | inactive | inactive | inactive | inactive | inactive | -9.67% |  | inactive |
| CO[C@H]1O[C@H](CO)[C@@H](O)[C@H](O)[C@H]1O | inactive | inactive | inactive | inactive | inactive | inactive | inactive | inactive | inactive | inactive | 5.92 | inactive | inactive | inactive | inactive | inactive | inactive | 10.5% |  | inactive |
| CN(C(=O)C(Cl)Cl)c1ccc(OC(=O)c2ccco2)cc1 | inactive | inactive | inactive |  | inactive | inactive | inactive | inactive | inactive | inactive | -3.14 | inactive | inactive | inactive | inactive | inactive |  |  | inactive | inactive |
| C=CC(C)(O)CCCC(C)CCCC(C)CCCC(C)C (stereo not drawn) | inactive | inactive | inactive | inactive | inactive | inactive | inactive | inactive | inactive | inactive |  | inactive | inactive | inactive | inactive | inactive | inactive | -0.948% |  | inactive |
| CCCCCCCCCCCC[N+](C)(C)CCCS(=O)(=O)[O-] | inactive | inactive | inactive | inactive | inactive | inactive |  | inactive | inactive | inactive | -0.977 |  | inactive | inactive | inactive | inactive |  |  |  |  |
| CC(C)(C)C(=O)O | inactive | inactive | inactive | inactive | inactive | inactive | inactive | inactive | inactive |  |  | inactive | inactive | inactive | inactive | inactive | inactive | 3.7% |  | inactive |
| Cn1c(=O)c2c(ncn2CC(=O)O)n(C)c1=O | inactive | inactive | inactive | inactive | inactive | inactive |  | inactive | inactive | inactive | 1.42 | inactive | inactive | inactive | inactive | inactive |  |  |  | inactive |
| CN1C(=O)CC(C)(c2ccccc2)C1=O (stereo not drawn) | inactive | inactive | inactive |  | inactive | inactive | inactive | inactive | inactive | inactive | -3.29 | inactive | inactive | inactive | inactive | inactive | inactive | 2.7% [at 42.5 µM] | inactive | inactive |
| N#C/C(=C1\SCC(c2ccccc2Cl)S1)n1ccnc1 (stereo not drawn) | inactive | inactive | inactive | inactive | inactive |  | inactive | inactive |  |  |  | inactive | inactive | inactive | inactive | inactive |  |  | inactive | inactive |
| CN1CCCN=C1/C=C/c1cccs1 | inactive | inactive | inactive |  | inactive | inactive | inactive | inactive | inactive | inactive | 5.88 | inactive | inactive | inactive | inactive | inactive |  |  | inactive | inactive |
| CC1=C(C=O)C(C)(C)CCC1 | inactive | inactive | inactive | inactive | inactive |  |  | inactive |  |  |  |  | inactive | inactive | inactive | inactive |  |  | inactive |  |
| CCCCCCCCCOC(C)=O | inactive | inactive | inactive |  | inactive |  | inactive | inactive | inactive | inactive | -10.8 | inactive | inactive | inactive | inactive | inactive |  |  | inactive | inactive |
